Assay results taken from PubChem BioAssay (NCATS).
Inconclusive results are not listed. Entries that show only a call come without a potency. Unmarked numbers belong to inactive results. Active and inactive are the calls of the source. Calls come from the whole dose curve; as a rule, active = well fitted inhibition curve with a large enough effect; inconclusive = small, poorly fitted or top-dose-only effect; inactive = no such curve, though single readings can be large or run the other way. Where a SMILES comes first, the peptide text is derived from it. [ ]: non-standard residue; d: D form. PhLac = O=C(O)[CH](O)Cc1ccccc1; NMeV = CN[CH](C(=O)O)C(C)C

Experiments:
[1] = test system: Zika virus NS2B-NS3 protease (unlinked complex); test: Primary screen GU Rhodamine qHTS for Zika virus inhibitors: Unlinked NS2B-NS3 protease assay (AID 1347159); note: nearly all actives have a fitted effect of over 60% in size
Procedure, shortened: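 Compounds, tested up to 114 microM, were incubated for 15 minutes with 25 nM unlinked NS2B-NS3 protease at pH 8.0. Cleavage of 1.5 microM Rhodamine110 substrate was then followed by fluorescence for 15 minutes.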

[2] = test system: Zika virus NS2B-NS3 protease (linked construct); test: Primary screen NINDS Rhodamine qHTS for Zika virus inhibitors (AID 1347160); note: nearly all actives have a fitted effect of over 55% in size
Procedure, shortened: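 Percent inhibition, normalized to uninhibited and enzyme-free controls, is fitted to a 4-parameter Hill equation. Fluorescence change comes from a 15-min cleavage of 1.5 microM bis-peptide Rhodamine110 substrate by 25 nM linked NS2B-NS3 at room temperature.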
Potency is the fitted concentration of half-maximal effect.

O=C(O)C[C@H](O)C[C@H](O)/C=C/c1c(C2CC2)nc2ccccc2c1-c1ccc(F)cc1
Potency [1]: inactive | Potency [2]: inactive

CC(C)CC(=O)O[C@@H]1OC=C(CO[C@@H]2O[C@H](CO[C@@H]3O[C@H](CO)[C@@H](O)[C@H](O)[C@H]3O)[C@@H](O)[C@H](O)[C@H]2O)[C@H]2C[C@H](O)[C@@H](CO)[C@@H]12
Potency [1]: inactive | Potency [2]: inactive

CC1CCC2(NC1)OC1C(=O)C3C4CCC5CC(O[C@@H]6O[C@H](CO)[C@@H](O)[C@H](O)[C@H]6O[C@@H]6O[C@@H](C)[C@H](O)[C@@H](O)[C@H]6O)CCC5(C)C4CCC3(C)C1C2C (stereo not given in full)
Potency [1]: inactive | Potency [2]: inactive

OC[C@H]1O[C@@H](Oc2cc(O)cc(/C=C/c3ccc(O)cc3)c2)[C@H](O)[C@@H](O)[C@@H]1O
Potency [1]: inactive | Potency [2]: inactive

COC(=O)[C@H](CC1C=NC=N1)NCC12CC3CC(CC(C3)C1)C2 (stereo not given in full)
Potency [1]: inactive | Potency [2]: inactive

C[C@@H](OC(=O)/C=C/c1ccc(O)cc1)C1=C[C@]2(C=C[C@@H]3C(C(=O)O)=CO[C@@H](O[C@@H]4O[C@H](CO[C@@H]5O[C@H](CO)[C@@H](O)[C@H](O)[C@H]5O)[C@@H](O)[C@H](O)[C@H]4O)[C@@H]32)OC1=O
Potency [1]: inactive | Potency [2]: inactive

C=C(C)C(=O)O[C@H]1C[C@@](C)(OC(C)=O)[C@@]2(O)CC[C@@](C)(O)[C@H](OC(C)=O)[C@@]23OC(=O)C(COC)=C13
Potency [1]: inactive | Potency [2]: inactive

CN1CC[C@@H](NC(=O)Nc2ccc(C#N)cc2)C[C@@H]1c1nc2ccccc2[nH]1
Potency [1]: inactive | Potency [2]: inactive

O=C1NC(Cc2ccc(O)cc2)C(=O)N2CCCC12 (stereo not given)
Potency [1]: inactive | Potency [2]: inactive

CC(C)C(C(=O)N1CCCC1C(=O)O)N(C)C(=O)C(O)Cc1ccccc1 (stereo not given) (H-[PhLac]-[NMeV]-Pro-OH; configuration not given here)
Potency [1]: inactive | Potency [2]: inactive

C1CCN2CC3C[C@@H](CN4CCCC[C@@H]34)[C@H]2C1
Potency [1]: inactive | Potency [2]: inactive

COc1cc(N2CCC(N(C)C)CC2)ccc1Nc1ncc(Cl)c(Nc2ccccc2P(C)(C)=O)n1
Potency [1]: inactive | Potency [2]: inactive

COc1cc(/C=C/C(=O)OC[C@H]2O[C@H](O[C@]3(CO)O[C@H](CO)[C@@H](O)[C@@H]3O)[C@H](O)[C@@H](O)[C@@H]2O)cc(OC)c1O
Potency [1]: inactive | Potency [2]: inactive

CC(C)C(=O)O[C@@H]1[C@@H](O)[C@@H](O[C@H]2O[C@H](CO)[C@@H](O)[C@H](O)[C@H]2O)O[C@H](CO)[C@H]1O
Potency [1]: inactive | Potency [2]: inactive

COC(=O)c1cc(CN2CCN(C(=N)N)CC2)cc(C(=O)N2CCN(C(=O)c3ccc(C(=N)N)cc3)CC2)c1
Potency [1]: inactive | Potency [2]: inactive

CC(C)[C@@H](C)/C=C/[C@@H](C)[C@H]1CC[C@H]2C3=CC=C4C[C@@H](O)CC[C@]4(C)[C@H]3CC[C@]12C
Potency [1]: inactive | Potency [2]: inactive

COc1ccccc1CC(C(=O)O)N(C)C(=O)c1ccccc1 (stereo not given)
Potency [1]: inactive | Potency [2]: inactive

CC(C)(O)CNc1nc(Nc2ccnc(C(F)(F)F)c2)nc(-c2cccc(C(F)(F)F)n2)n1
Potency [1]: inactive | Potency [2]: inactive

C=C1C2(CCC(=O)OC2(C)C)CC(OC(=O)/C(C)=C/C)C2(C)C13OC14C(=O)OC(C)(C(=O)C12C(=O)OC4C)C3OC(C)=O (stereo not given)
Potency [1]: inactive | Potency [2]: inactive

COc1ccc(/C=C/C(=O)O[C@@H]2[C@@H](O)[C@H](C)O[C@@H](OC3C4C=COC(O[C@@H]5O[C@H](CO)[C@@H](O)[C@H](O)[C@H]5O)C4C4(CO)OC34)[C@@H]2O)cc1OC (stereo not given in full)
Potency [1]: inactive | Potency [2]: inactive

CC1(C)C(=O)N2c3ccccc3[C@]3(CC(n4cnc5ccccc5c4=O)C(=O)O3)[C@H]2N1O (stereo not given in full)
Potency [1]: inactive | Potency [2]: inactive

NCCOCCOCCNC(=O)Cc1ccc(Nc2nc(NCc3ccc(F)cc3)nc(NCC3CCCCC3)n2)cc1
Potency [1]: inactive | Potency [2]: inactive

O=C(/C=C/c1ccc(O)cc1)OC[C@]12O[C@H]1[C@@H](O)[C@@H]1C=CO[C@@H](O[C@@H]3O[C@H](CO)[C@@H](O)[C@H](O)[C@H]3O)[C@@H]12
Potency [1]: inactive | Potency [2]: inactive

COc1cc2c(cc1OC)CN(C(=O)[C@@H](NCc1ccncc1)C(C)(C)C)CC2
Potency [1]: inactive | Potency [2]: inactive

COC1CC(=O)CCC(C)OC(=O)CC1O (stereo not given)
Potency [1]: inactive | Potency [2]: inactive

CCC[C@@H]1C[C@@H](C(=O)N[C@@H]([C@H]2O[C@H](SC)[C@H](OP(=O)(O)O)[C@@H](O)[C@H]2O)[C@H](C)Cl)N(C)C1
Potency [1]: inactive | Potency [2]: inactive

CC1(C)CCC2(C(=O)OC3OC(COC4OC(CO)C(O)C(O)C4O)C(O)C(O)C3O)CCC3(C)C(=CCC4C5(C)CCC(O)C(C)(C(=O)O)C5CCC43C)C2C1O (stereo not given)
Potency [1]: inactive | Potency [2]: inactive

C=C(C(=O)OC)C1CCC2(C)C(O[C@@H]3O[C@H](CO)[C@@H](O)[C@H](O)[C@H]3O)CC(=O)C(C)C2C1O (stereo not given in full)
Potency [1]: inactive | Potency [2]: inactive

Clc1ccc(CN[C@H]2CCN(c3ncc(Br)cn3)C2)c(Cl)c1
Potency [1]: inactive | Potency [2]: inactive

C/C=C1/[C@H](O[C@@H]2O[C@H](CO)[C@@H](O)[C@H](O)[C@H]2O)OC=C(C(=O)OC)[C@H]1CC(=O)O[C@@H]1O[C@H](CO)[C@@H](O)[C@H](O)[C@H]1O
Potency [1]: inactive | Potency [2]: inactive

OCCc1ccc(O[C@@H]2O[C@H](CO)[C@@H](O)[C@H](O)[C@H]2O)c(O)c1
Potency [1]: inactive | Potency [2]: inactive

COc1c(C)c(OCC=C(C)C)cc2c1C(=O)NC2=O
Potency [1]: inactive | Potency [2]: inactive

O=C(O)Cc1nn(Cc2nc3cc(C(F)(F)F)ccc3s2)c(=O)c2nccnc12
Potency [1]: inactive | Potency [2]: inactive

CC(=O)N1CCN(NC(=O)c2ccc(F)cc2)CC1
Potency [1]: inactive | Potency [2]: inactive

CC(=O)N[C@H]1CCN(c2ccc(C3=NOC(CN[S+](=O)([O-])C(C)C)C3)cc2F)C1 (stereo not given in full)
Potency [1]: inactive | Potency [2]: inactive

CCOc1ccc(C(Nc2ccccn2)c2ccc3ccc(C)nc3c2O)cc1C (stereo not given)
Potency [1]: inactive | Potency [2]: inactive

CNC(=O)[C@H]1O[C@@H](n2cnc3c(NCc4ccc(N)c(I)c4)ncnc32)[C@H](O)[C@@H]1O
activity change, negative = inhibition [1]: 10.8% [at 19.1 µM] | outcome [2]: inactive [at 10.7 µM]

COc1ccc2c(c1)OC[C@]1(O)c3cc4c(cc3O[C@H]21)OCO4
Potency [1]: inactive | Potency [2]: inactive

CC(C)(C)NCc1cc(Nc2ccnc3cc(Cl)ccc23)c2c(c1O)CCCC2
activity change, negative = inhibition [1]: 0% [at 1.28 µM] | outcome [2]: inactive [at 0.684 µM]

CC1(C(=O)O)CCCC2(C)C1CCC13CC(CCC21)C1(CO)OC31 (stereo not given)
Potency [1]: inactive | Potency [2]: inactive

C=CC(C)(C)C1(CC2NC(=O)C3CCCN3C2=O)C(=O)Nc2cc3c(cc21)C=CC(C)(C)O3 (stereo not given)
Potency [1]: inactive | Potency [2]: inactive

O=C(COc1ccc(Cl)cc1)NC1CCC(NC(=O)COc2ccc(Cl)cc2)CC1 (stereo not given)
Potency [1]: inactive | Potency [2]: inactive

O=S(=O)(NC1CCNCC1)c1cc(S(=O)(=O)c2ccccc2)ccc1C(F)(F)F
Potency [1]: inactive | Potency [2]: inactive

CCOC(=O)c1ccc(N(C)c2csc(-c3ccccc3)n2)cc1
Potency [1]: inactive | Potency [2]: inactive

COc1ccc2c3c1O[C@H]1C[C@@H](O)C=C[C@@]31CCN(C)C2
Potency [1]: inactive | Potency [2]: inactive

C=C1[C@H]2CC[C@]3(O)[C@@](CC[C@@H]4[C@](C)(C(=O)O)CCC[C@]43C)(C2)[C@H]1OC(=O)/C(C)=C\C
Potency [1]: inactive | Potency [2]: inactive

Cc1ccc(C(=O)Nc2ccc(Oc3cc4cnn(C)c4cc3-c3cn[nH]c3)c(F)c2)c(=O)n1-c1ccc(F)cc1
Potency [1]: inactive | Potency [2]: inactive

CC(=O)c1c(O)cc2c(c1C)C(=O)CC(O)C2 (stereo not given)
Potency [1]: inactive | Potency [2]: inactive

CC(=O)NC(CCC(=O)O)C(=O)NCCc1ccc(O)cc1 (stereo not given)
Potency [1]: inactive | Potency [2]: inactive

C=C1CC2[C@]3(C)C(=C(O)C(=O)[C@@]2(C)[C@]2(C(=O)OC)C(=O)C(C)OC(=O)[C@@]12C)C(C)(C)C(=O)CC3O (stereo not given in full)
Potency [1]: inactive | Potency [2]: inactive

C[C@@H]1O[C@@H](O[C@H]2[C@H](O[C@H]3CC[C@@]4(C)C(CC[C@]5(C)C4CC=C4C6CC(C)(C)CC[C@]6(C(=O)O[C@@H]6O[C@H](CO[C@@H]7O[C@H](CO)[C@@H](O[C@@H]8O[C@@H](C)[C@H](O)[C@@H](O)[C@H]8O)[C@H](O)[C@H]7O)[C@@H](O)[C@H](O)[C@H]6O)CC[C@]45C)[C@]3(C)CO)OC[C@H](O)[C@@H]2O)[C@H](O)[C@H](O)[C@H]1O (stereo not given in full)
activity change, negative = inhibition [1]: 20.6% [at 19.1 µM] | activity change, negative = inhibition [2]: 37.8% [at 10.7 µM]

COC(=O)[C@@]1(O)C=CC[C@@H]2[C@@]3(C)C[C@@H](c4ccoc4)OC(=O)[C@H]3CC[C@]21C
Potency [1]: inactive | Potency [2]: inactive

COc1cc(/C=C/C(=O)OC(C)(C)C(OC2OC(CO)C(O)C(O)C2O)C(=O)OCc2ccc(OC3OC(CO)C(O)C(O)C3O)cc2)ccc1O (stereo not given)
Potency [1]: inactive | Potency [2]: inactive

Cc1cc(O)cc(Oc2cc(C)c(C(=O)O)c(O)c2)c1
Potency [1]: 14.1 µM (active) | Potency [2]: 17.8 µM (active)

c1nc(NC2CCCCCC2)c2cc(CNC[C@H]3CCCO3)sc2n1
Potency [1]: inactive | Potency [2]: inactive

COC(=O)C[C@@H]1C(C(=O)O)=CO[C@@H](O[C@@H]2O[C@H](CO)[C@@H](O)[C@H](O)[C@H]2O)/C1=C\COC(=O)/C=C\c1ccccc1
Potency [1]: inactive | Potency [2]: inactive

O=C(OCc1cccc(O)c1O[C@@H]1O[C@H](CO)[C@@H](O)[C@H](O)[C@H]1O)C1(O)C(=O)C2C=CC1C1C=CC(=O)C(O)(C(=O)OCc3cccc(O)c3O[C@@H]3O[C@H](CO)[C@@H](O)[C@H](O)[C@H]3O)C21 (stereo not given in full)
Potency [1]: inactive | Potency [2]: inactive

COc1cc(/C=C/c2cc(O)cc(O[C@@H]3O[C@H](CO)[C@@H](O)[C@H](O)[C@H]3O)c2)ccc1O
Potency [1]: inactive | Potency [2]: inactive

CCOC(=O)Nc1nc2ccccc2[nH]1
Potency [1]: inactive | Potency [2]: inactive

COc1ccc2c(c1O)OC[C@H]1c3ccc(O)cc3O[C@@H]21
Potency [1]: inactive | Potency [2]: inactive
